A selection: hits, their analogues and other compounds. The true share with any hit is near 3.5%.
MITF primary: blocks human microphthalmia-associated transcription factor; O75030; inhibition, % at 2.6 µM; 0.91% of 650,000 active; AID 1259374; AlphaScreen MITF homodimerization, bead proximity signal; in the data active = inhibition above about 50%;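 note: 0% = vehicle wells with protein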
FBW7 act: human FBW7 E3 ligase activation, primary screen | Q969H0 | AlphaScreen FBW7–phospho-cyclin E peptide binding, activator screen | normalized activity (activation), % at 26.1 µM | 0.13% of 650,000 active; in the data active = normalized activity above about 1.9%;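 note: purified mutant Fbw7 with reduced substrate affinity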
Target sequence (Q969H0 whole entry, looked up): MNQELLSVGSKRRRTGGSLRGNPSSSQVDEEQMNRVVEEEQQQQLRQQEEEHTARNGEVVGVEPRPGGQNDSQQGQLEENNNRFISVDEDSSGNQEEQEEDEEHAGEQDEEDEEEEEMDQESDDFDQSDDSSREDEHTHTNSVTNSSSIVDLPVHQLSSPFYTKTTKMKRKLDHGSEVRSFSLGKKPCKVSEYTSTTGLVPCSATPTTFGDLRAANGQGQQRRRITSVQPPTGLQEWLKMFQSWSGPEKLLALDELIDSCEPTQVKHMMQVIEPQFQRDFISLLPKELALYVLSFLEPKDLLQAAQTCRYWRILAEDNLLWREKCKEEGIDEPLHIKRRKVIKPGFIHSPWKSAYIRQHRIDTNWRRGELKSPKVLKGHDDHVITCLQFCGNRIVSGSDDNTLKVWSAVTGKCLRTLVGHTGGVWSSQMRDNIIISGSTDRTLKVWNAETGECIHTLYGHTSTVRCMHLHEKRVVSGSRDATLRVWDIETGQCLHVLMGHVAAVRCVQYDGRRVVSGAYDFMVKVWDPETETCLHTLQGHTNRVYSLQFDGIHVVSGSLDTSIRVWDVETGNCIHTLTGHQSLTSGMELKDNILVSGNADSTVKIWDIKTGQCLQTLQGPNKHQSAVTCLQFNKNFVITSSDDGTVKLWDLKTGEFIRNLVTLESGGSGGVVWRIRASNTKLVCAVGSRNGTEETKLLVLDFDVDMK
GPR151 ag: activates the human receptor GPR151; Q8TDV0; PathHunter beta-arrestin GPR151 cells, luminescence; activation, % at 11.2 µM; 1% of 650,000 active; AID 1508602; in the data active = activation above about 4.9%;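 note: 0% = median of compound wells and 100% = cells with positive control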
TEAD-YAP inh: TEAD-YAP interaction inhibition; HEK-TIYL cells, TEAD-Gal4/YAP UAS-luciferase luminescence; inhibition, % at 9.12 µM; 1.4% of 640,000 active; in the data active = inhibition above about 32%;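 note: 0% = median of test compound wells and 100% = reference inhibitor wells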
GPR151 conf act: human GPR151 activation, confirmation screen | shares compounds with GPR151 ag | GPR151 PathHunter beta-arrestin cells, luminescence, 90 min; % of EA-reagent control over plate median | activation, % at 11.2 µM | 6,700 tested, under 10 active | AID 1508609;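 active = mean percent activation across replicates above the confirmation screen cutoff of 4.91%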
GPR119 counter: activates human GPR119 in a GPR151 counter-screen. 0.3% of 6,700 active. GPR119 PathHunter beta-arrestin cells, luminescence, 90 min; 0 = compound-well median, 100 = enzyme-acceptor control. shares compounds with GPR151 ag. activation, % at 11.2 µM;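 active = mean percent activation in the counterscreen above 29.09%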;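 note: counterscreen on off-target GPR119 to flag nonselective hits from the GPR151 activator screen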
* hit, by the source's call; . = not tested or not shown; ! = a repeat was not active.

SMILES | MITF primary | FBW7 act | GPR151 ag | TEAD-YAP inh | GPR151 conf act | GPR119 counter
CCOC(=O)c1c(NC(=S)Nc2cccnc2)sc(C)c1C | 7.1 | 0.0 | 5.3* | 6.5 | 0.1 | 0.9
COc1ccc(OC)c(C2CC(=O)C3=C(C2)NC(=O)CC3c2ccc(C)cc2)c1 (configuration not stated) | 25.1 | 0.6 | -0.2 | -3.4 | . | .
COc1ccccc1OCc1nc2ccc(-c3cn[nH]c3)cc2c(=O)[nH]1 | 18.7 | -0.2 | -0.2 | -4.3 | . | .
CC(=O)NC(NC(=O)c1ccc(Cl)cc1)C(Cl)Cl (configuration not stated) | 11.7 | 0.6 | 6.9* | 10.8 | 0.1 | 7.9
CCOC(=O)c1sc(-c2ccccc2)cc1NC(=O)c1ccc(S(=O)(=O)N2CCCc3ccccc32)cc1 | 4.0 | 0.8 | -1.3 | 5.7 | . | .
Nc1cc(C(=O)OCC(=O)Nc2cccc(S(N)(=O)=O)c2)ccc1Cl | 9.2 | -0.1 | 6.4* | 1.9 | 0.4 | -2.7
COC(=O)c1ccc(NC(=O)CCS(=O)(=O)c2ccc(OC)cc2)cc1 | -2.6 | 0.1 | 5.0* | -5.4 | -0.2 | -1.2
CSc1cccc(NC(=O)CN(c2ccc(F)c(Cl)c2)S(C)(=O)=O)c1 | -9.5 | 0.1 | 8.5* | 4.0 | -0.1 | 4.4
O=C(CSCc1ccc([N+](=O)[O-])cc1)N1CCN(c2cccc(Cl)c2)CC1 | 6.9 | -0.3 | 12.8* | -0.6 | -0.4 | -9.5
COc1ccc(-n2ccnc(SCc3ccccc3Cl)c2=O)cc1 | -7.5 | 0.2 | 0.9 | -12.8 | . | .
O=C(N/C(=C/c1ccc(F)cc1)C(=O)N1CCCCC1)c1ccco1 | -8.0 | -0.2 | 6.6* | -1.9 | 0.4 | 2.2
Cc1ccc(NC(=O)CNC(=O)c2c[nH]c3ccccc23)cc1F | 2.3 | -0.1 | 5.7* | 1.6 | 0.1 | -5.1
NC(=O)NC(=O)COc1ccc(F)cc1Br | 3.1 | 0.0 | 8.2* | -23.3 | 0.4 | 0.1
O=C(COc1ccc(/C=C2/NC(=O)N(c3ccccc3)C2=O)cc1Cl)Nc1ccccc1 | -6.0 | 0.1 | 9.0* | -11.5 | -0.6 | -14.1
O=C1OC(c2ccc(Cl)c([N+](=O)[O-])c2)=N/C1=C\C=C\c1ccccc1 | 24.3 | 0.3 | -0.2 | 8.9 | . | .
COC(C(=O)Nc1c(F)cccc1F)c1ccccc1 (configuration not stated) | 0.7 | 0.5 | 5.9* | -0.9 | -0.5 | -7.7
CCOC(=O)c1c(NC(=O)c2ccc([N+](=O)[O-])cc2)sc(C(N)=O)c1C | 10.2 | 0.1 | -0.3 | 0.7 | . | .
Cc1ccccc1CNC(=O)CN(c1cccc(Cl)c1C)S(C)(=O)=O | -3.0 | 0.1 | 3.2 | 2.8 | . | .
C=CCN1C(=O)/C(=c2\sc3n(c2=O)C(c2cccs2)C(C(=O)OCC)=C(C)N=3)c2ccccc21 (configuration not stated) | 2.1 | 0.1 | 0.3 | 8.2 | . | .
Cc1ccc(-c2nc3ccccc3o2)cc1N | 9.2 | 0.1 | -4.9 | -32.7 | . | .
O=C(Cn1c(=O)oc2cc(S(=O)(=O)N3CCc4ccccc43)ccc21)NC1CCCC1 | -6.6 | 0.1 | 7.5* | 9.0 | 0.7 | -5.8
COC(=O)C1=C(C)NC(=O)/C1=C\c1cc(Br)ccc1OC | 9.4 | -0.1 | 0.4 | 10.3 | . | .
O=c1[nH]c(O)c(C=Nc2ccc(F)c(F)c2)c(=O)[nH]1 | -4.8 | -0.6 | 13.1* | 0.4 | 0.4 | 5.6
CC(=O)c1ccc(Nc2nc3ccccc3n3c(C)nnc23)cc1 | 3.4 | -0.1 | 7.3* | 11.6 | 0.7 | 0.1
O=C1CC(c2ccccc2[N+](=O)[O-])c2ccc3c(O)cccc3c2N1 (configuration not stated) | -4.3 | 0.1 | 5.3* | 5.7 | -0.1 | 1.5
SMILES | MITF primary | FBW7 act | GPR151 ag | TEAD-YAP inh | GPR151 conf act | GPR119 counter
COCCCNC(=O)C1CCC(Cn2c(=O)c3sccc3n(Cc3cccc(C)c3)c2=O)CC1 (configuration not stated) | 4.8 | 0.2 | 5.3* | -5.0 | -0.4 | -10.3
COc1ccc(/C=C(/NC(=O)c2ccc(C)cc2)C(=O)O)c(OC)c1 | -2.2 | -0.1 | 5.3* | -2.8 | 0.6 | 13.5
N#Cc1ccc(NC(=O)CSc2ccc(Br)cc2)cc1 | -14.7 | 0.0 | 0.6 | -8.4 | . | .
COCCNCCCOc1ccc(C)cc1[N+](=O)[O-] | 30.5 | -0.1 | 7.3* | -0.9 | -0.9 | -8.8
O=c1c2oc3cccc4c3n(c=2c(=O)c2ccccc12)CCC4 | -19.3 | -0.2 | 1.1 | 4.5 | . | .
CN(Cc1ccccc1)C1(O)C(=O)Nc2ccc([N+](=O)[O-])cc21 (configuration not stated) | -3.7 | 0.0 | 12.2* | 5.0 | -0.6 | 10.1
O=C1CCCN1CCn1cnc2c(NCc3nc4ccccc4[nH]3)nc(Nc3ccncn3)nc21 | 6.2 | 0.0 | -0.3 | -8.8 | . | .
O=C1C(Cl)=C(Cl)C(=O)N1c1ccc(I)cc1 | 24.0 | 0.4 | -0.7 | 7.0 | . | .
CC1=C(C(=O)N2CCC(CCC(=O)N(C)Cc3ccccc3)CC2)OCCO1 | -0.7 | -0.1 | -0.9 | -11.8 | . | .
O=C(Nc1ccc(Oc2ccccc2)cc1)c1ccc2c(=O)n(-c3cccc(C(F)(F)F)c3)c(=S)[nH]c2c1 | -6.2 | 0.0 | -0.2 | -0.8 | . | .
Cc1ccc(CNC(=O)c2cnn3c(C)c(Cc4ccc(F)cc4Cl)c(C)nc23)cc1 | -3.4 | -0.1 | 1.5 | 3.1 | . | .
O=C(CNc1ccc(Cl)cc1Br)N/N=C/c1ccco1 | 9.9 | 0.0 | -0.3 | 7.7 | . | .
CCCCC[C@@H](O)/C=C/[C@H]1C(=O)C[C@H](O)[C@@H]1C/C=C\CCCC(=O)O | -0.1 | . | 4.8 | . | . | .
CC(C)CC(NC(N)=O)C(=O)OCc1ccc(Cl)cc1Cl (configuration not stated) | -2.3 | -0.1 | -0.5 | -10.6 | . | .
CC(C)c1ccc(/C=C/c2cc(=O)n3ccsc3n2)cc1 | -5.5 | 0.1 | -1.1 | 5.1 | . | .
CCCCNC(=O)C(CC)Sc1nnc(-c2ccccc2)c(-c2ccccc2)n1 (configuration not stated) | 7.6 | -0.1 | 5.5* | 1.2 | 0.5 | 6.2
COc1ccc([N+](=O)[O-])cc1N(CC(=O)Nc1cccnc1)S(C)(=O)=O | 7.1 | -0.1 | 0.3 | 4.7 | . | .
CCCCCCn1c(N/N=C/c2ccc([N+](=O)[O-])cc2)nc2c1c(=O)[nH]c(=O)n2C | -1.2 | 0.1 | 5.9* | 10.8 | -0.1 | 2.6
O=C(Nc1c2c(nn1-c1ccc([N+](=O)[O-])cc1)CSC2)c1cc2ccccc2oc1=O | -10.6 | 0.0 | -0.2 | -3.5 | . | .
CCCCCC1CCC(c2ccc(-c3ccc(CCC)cn3)cc2F)CC1 (configuration not stated) | 3.4 | -0.1 | 0.2 | 1.7 | . | .
CC(C)N1CCC(N2CCN(Cc3ccc(-c4ccc(Cl)cc4)o3)CC2CCO)CC1 (configuration not stated) | 4.8 | 0.0 | 6.6* | -1.2 | 1.6 | 13.4

Source: PubChem BioAssay (The Scripps Research Institute Molecular Screening Center)
